# Experimental data taken from PMC7862700, “An all-to-all approach to the identification of sequence-specific readers for epigenetic DNA modifications on cytosine”.
# What was measured:
# Experiment in all cases: DAPPL (digital affinity profiling via proximity ligation, sequencing); 10 mM Tris-HCl pH 7.5, 50 mM NaCl, 1 mM DTT, 4% glycerol, room temperature, 30 min; GST-TFs on glutathione beads, 16-mer random dsDNA library, 0.1% formaldehyde crosslink after washing; high values mean tight binding
# FLI1 = target: T1, FLI1 (Homo sapiens, UniProt Q01543 1-452); settings: protein: recombinant; tags: N-terminal GST; dsDNA, one strand shown
# T1 sequence: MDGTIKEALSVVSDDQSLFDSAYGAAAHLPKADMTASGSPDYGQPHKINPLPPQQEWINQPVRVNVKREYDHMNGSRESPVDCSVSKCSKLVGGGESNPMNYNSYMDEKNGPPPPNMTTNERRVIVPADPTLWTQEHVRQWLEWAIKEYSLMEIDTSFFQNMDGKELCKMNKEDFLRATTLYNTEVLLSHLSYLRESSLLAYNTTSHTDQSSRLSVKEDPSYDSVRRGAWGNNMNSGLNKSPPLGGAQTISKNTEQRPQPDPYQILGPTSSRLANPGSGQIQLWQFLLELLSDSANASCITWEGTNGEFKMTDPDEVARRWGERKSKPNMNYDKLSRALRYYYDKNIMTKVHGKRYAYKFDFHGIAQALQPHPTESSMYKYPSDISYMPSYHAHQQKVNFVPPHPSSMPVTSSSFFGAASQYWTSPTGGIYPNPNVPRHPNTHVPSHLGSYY
# How it was run: (§1)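 Human transcription factors fused to GST were expressed in yeast, captured on glutathione beads, given DNA barcodes and pooled with a GST-only negative control. Pools were incubated with 200 nmole of a 16-mer random double-stranded DNA library in Tris/NaCl/DTT/glycerol buffer at room temperature for 30 min. They were then washed, crosslinked with 0.1% formaldehyde, proximity-ligated (BsaI/T4 ligase, 1 h, 37 °C), PCR-amplified and sequenced on an Illumina NextSeq500. Binding signal is each 6-mer's read frequency for a factor divided by its frequency for the GST control.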
# ELK1 = target: T2, ELK1 (Homo sapiens, UniProt P19419 1-428); settings: protein: recombinant; tags: N-terminal GST; dsDNA, one strand shown
# T2 sequence: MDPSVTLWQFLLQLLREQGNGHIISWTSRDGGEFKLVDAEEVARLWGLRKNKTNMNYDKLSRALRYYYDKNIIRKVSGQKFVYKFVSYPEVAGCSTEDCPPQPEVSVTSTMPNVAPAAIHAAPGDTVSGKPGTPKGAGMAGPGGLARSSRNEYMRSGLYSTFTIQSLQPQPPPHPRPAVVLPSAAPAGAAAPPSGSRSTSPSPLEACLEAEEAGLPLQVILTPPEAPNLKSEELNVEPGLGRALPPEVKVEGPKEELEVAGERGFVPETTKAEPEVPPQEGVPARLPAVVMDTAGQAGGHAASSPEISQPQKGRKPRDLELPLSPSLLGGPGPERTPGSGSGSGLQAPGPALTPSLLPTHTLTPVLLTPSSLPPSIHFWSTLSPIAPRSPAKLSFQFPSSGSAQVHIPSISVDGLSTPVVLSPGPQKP
# How it was run: as §1
# GABPA = target: T3, GABPA (Homo sapiens, UniProt Q06546 1-454); settings: protein: recombinant; tags: N-terminal GST; dsDNA, one strand shown
# T3 sequence: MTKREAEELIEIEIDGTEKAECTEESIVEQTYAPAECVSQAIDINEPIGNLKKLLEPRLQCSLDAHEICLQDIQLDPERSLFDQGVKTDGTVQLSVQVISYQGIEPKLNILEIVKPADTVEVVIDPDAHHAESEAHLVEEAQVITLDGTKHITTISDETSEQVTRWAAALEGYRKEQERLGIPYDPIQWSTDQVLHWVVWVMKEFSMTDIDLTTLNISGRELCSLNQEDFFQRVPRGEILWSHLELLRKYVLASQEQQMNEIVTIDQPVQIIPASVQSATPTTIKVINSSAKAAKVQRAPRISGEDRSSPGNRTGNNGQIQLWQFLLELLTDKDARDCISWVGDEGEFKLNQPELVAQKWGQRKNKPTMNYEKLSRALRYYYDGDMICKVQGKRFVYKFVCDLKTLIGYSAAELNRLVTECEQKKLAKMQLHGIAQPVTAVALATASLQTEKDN
# How it was run: as §1
# ERG = target: T4, ERG (Homo sapiens, UniProt P11308 1-479); settings: protein: recombinant; tags: N-terminal GST; dsDNA, one strand shown
# T4 sequence: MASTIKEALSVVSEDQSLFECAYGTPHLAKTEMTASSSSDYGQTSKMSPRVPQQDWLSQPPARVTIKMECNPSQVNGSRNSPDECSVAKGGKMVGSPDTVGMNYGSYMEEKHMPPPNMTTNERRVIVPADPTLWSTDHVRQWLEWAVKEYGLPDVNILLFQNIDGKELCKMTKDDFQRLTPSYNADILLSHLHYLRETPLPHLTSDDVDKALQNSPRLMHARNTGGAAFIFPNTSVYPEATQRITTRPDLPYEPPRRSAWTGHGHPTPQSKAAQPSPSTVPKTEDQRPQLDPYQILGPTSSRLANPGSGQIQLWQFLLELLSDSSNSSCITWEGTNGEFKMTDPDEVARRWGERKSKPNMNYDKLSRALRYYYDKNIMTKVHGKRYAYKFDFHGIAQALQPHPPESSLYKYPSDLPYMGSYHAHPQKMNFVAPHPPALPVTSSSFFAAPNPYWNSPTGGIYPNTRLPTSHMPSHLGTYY
# How it was run: as §1
# ELF1 = ELF1 (Homo sapiens, UniProt P32519 1-619); settings: protein: recombinant; tags: N-terminal GST; dsDNA, one strand shown
# Sequence of ELF1 (P32519 whole entry): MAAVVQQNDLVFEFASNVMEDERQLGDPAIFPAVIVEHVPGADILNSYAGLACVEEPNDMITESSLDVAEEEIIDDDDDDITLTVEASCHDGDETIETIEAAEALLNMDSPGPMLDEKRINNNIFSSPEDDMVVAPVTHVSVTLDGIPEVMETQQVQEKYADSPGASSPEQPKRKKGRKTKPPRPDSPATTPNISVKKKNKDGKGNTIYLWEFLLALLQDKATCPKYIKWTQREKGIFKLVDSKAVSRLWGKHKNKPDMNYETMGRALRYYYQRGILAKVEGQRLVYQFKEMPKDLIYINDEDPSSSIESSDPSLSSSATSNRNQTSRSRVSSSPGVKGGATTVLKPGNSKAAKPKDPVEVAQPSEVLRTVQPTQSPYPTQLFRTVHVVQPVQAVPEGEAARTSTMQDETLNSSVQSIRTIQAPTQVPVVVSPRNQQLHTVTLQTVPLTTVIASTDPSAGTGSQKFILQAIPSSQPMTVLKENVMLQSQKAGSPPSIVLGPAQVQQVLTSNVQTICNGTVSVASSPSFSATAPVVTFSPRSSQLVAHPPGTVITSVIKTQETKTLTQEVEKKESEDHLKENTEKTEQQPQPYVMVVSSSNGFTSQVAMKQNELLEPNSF
# How it was run: as §1
# EHF = target: T5, EHF (Homo sapiens, UniProt Q9NZC4 1-300); settings: protein: recombinant; tags: N-terminal GST; dsDNA, one strand shown
# T5 sequence: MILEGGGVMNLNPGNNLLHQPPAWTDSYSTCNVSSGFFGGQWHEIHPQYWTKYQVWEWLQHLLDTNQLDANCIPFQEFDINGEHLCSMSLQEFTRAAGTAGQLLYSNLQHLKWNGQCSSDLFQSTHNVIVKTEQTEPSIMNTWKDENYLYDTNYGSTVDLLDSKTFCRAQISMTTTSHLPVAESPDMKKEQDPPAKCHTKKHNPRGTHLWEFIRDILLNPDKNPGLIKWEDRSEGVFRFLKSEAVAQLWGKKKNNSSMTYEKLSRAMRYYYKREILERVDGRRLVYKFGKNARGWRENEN
# How it was run: as §1
# SPI1 = SPI1 (Homo sapiens, UniProt P17947 1-270); settings: protein: recombinant; tags: N-terminal GST; dsDNA, one strand shown
# How it was run: as §1
# SPIB = SPIB (Homo sapiens, UniProt Q01892 1-262); settings: protein: recombinant; tags: N-terminal GST; dsDNA, one strand shown
# Sequence of SPIB (Q01892 whole entry): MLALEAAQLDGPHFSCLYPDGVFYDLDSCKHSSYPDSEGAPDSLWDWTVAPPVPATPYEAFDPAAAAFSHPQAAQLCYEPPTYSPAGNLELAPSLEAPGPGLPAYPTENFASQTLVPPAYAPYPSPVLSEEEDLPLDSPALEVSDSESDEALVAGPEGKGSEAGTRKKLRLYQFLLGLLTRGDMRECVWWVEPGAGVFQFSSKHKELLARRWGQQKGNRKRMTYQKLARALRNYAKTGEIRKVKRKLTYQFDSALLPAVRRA
# How it was run: as §1
# ELK3 = target: T6, ELK3 (Homo sapiens, UniProt P41970 1-407); settings: protein: recombinant; tags: N-terminal GST; dsDNA, one strand shown
# T6 sequence: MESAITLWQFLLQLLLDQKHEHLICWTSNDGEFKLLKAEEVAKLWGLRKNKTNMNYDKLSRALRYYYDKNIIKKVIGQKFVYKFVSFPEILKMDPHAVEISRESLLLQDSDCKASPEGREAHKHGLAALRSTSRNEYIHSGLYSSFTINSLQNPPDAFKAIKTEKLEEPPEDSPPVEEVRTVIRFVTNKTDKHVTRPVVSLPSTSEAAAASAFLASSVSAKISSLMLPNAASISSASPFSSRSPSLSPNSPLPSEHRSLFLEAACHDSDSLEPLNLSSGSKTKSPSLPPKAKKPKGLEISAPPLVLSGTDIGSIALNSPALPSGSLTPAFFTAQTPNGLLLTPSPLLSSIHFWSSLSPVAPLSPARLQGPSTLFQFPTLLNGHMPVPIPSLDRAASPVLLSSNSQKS
# How it was run: as §1
# FEV = target: T7, FEV (Homo sapiens, UniProt Q99581 1-238); settings: protein: recombinant; tags: N-terminal GST; dsDNA, one strand shown
# T7 sequence: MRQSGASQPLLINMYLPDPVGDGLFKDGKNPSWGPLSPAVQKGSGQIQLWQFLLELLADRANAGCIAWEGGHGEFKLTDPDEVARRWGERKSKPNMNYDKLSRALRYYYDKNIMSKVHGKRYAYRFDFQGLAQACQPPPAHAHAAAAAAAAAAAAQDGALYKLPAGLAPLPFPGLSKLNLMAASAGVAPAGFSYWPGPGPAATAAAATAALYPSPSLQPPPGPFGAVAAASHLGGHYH
# How it was run: as §1
# ETV5 = ETV5 (Homo sapiens, UniProt P41161 1-510); settings: protein: recombinant; tags: N-terminal GST; dsDNA, one strand shown
# Sequence of ETV5 (P41161 whole entry): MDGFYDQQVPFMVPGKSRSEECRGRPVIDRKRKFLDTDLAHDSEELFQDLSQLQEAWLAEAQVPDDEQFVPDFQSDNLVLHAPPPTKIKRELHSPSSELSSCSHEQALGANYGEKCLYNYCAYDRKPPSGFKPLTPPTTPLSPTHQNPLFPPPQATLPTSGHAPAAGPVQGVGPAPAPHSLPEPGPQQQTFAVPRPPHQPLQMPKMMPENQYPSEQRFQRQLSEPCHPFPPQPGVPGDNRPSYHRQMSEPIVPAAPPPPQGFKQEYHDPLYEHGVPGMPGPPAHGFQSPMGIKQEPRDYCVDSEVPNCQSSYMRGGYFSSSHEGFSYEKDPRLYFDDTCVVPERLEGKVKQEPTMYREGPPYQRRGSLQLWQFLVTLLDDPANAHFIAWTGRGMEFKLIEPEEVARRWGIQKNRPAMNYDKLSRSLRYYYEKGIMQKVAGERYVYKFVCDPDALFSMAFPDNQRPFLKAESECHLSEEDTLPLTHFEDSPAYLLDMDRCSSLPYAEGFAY
# How it was run: as §1
# HSF1 = HSF1 (Homo sapiens, UniProt Q00613 1-529); settings: protein: recombinant; tags: N-terminal GST; chain copies: 3; dsDNA, one strand shown
# Sequence of HSF1 (Q00613 whole entry): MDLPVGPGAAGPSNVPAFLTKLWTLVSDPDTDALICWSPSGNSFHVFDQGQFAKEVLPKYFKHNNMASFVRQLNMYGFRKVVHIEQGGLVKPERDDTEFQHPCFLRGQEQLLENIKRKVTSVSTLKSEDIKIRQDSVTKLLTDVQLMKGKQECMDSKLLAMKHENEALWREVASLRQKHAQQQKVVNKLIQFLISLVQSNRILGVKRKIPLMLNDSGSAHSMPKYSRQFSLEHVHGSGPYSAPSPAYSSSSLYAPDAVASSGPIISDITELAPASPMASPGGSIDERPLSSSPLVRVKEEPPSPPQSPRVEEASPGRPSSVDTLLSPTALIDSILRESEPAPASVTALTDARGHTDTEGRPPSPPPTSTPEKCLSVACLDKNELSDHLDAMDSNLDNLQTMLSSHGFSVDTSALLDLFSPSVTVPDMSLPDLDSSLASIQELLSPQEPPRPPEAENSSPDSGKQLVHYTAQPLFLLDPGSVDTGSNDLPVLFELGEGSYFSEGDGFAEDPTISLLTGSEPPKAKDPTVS
# How it was run: as §1
# SPIC = target: T8, SPIC (Homo sapiens, UniProt Q8N5J4 1-248); settings: protein: recombinant; tags: N-terminal GST; dsDNA, one strand shown
# T8 sequence: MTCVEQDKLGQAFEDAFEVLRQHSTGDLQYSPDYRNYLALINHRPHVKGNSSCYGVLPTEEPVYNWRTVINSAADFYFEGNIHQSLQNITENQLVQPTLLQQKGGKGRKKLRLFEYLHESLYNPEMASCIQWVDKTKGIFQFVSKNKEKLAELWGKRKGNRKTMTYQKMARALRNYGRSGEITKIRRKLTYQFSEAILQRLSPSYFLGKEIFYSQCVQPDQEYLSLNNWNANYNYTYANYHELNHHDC
# How it was run: as §1
# ELF4 = ELF4 (Homo sapiens, UniProt Q99607 1-663); settings: protein: recombinant; tags: N-terminal GST; dsDNA, one strand shown
# Sequence of ELF4 (Q99607 whole entry): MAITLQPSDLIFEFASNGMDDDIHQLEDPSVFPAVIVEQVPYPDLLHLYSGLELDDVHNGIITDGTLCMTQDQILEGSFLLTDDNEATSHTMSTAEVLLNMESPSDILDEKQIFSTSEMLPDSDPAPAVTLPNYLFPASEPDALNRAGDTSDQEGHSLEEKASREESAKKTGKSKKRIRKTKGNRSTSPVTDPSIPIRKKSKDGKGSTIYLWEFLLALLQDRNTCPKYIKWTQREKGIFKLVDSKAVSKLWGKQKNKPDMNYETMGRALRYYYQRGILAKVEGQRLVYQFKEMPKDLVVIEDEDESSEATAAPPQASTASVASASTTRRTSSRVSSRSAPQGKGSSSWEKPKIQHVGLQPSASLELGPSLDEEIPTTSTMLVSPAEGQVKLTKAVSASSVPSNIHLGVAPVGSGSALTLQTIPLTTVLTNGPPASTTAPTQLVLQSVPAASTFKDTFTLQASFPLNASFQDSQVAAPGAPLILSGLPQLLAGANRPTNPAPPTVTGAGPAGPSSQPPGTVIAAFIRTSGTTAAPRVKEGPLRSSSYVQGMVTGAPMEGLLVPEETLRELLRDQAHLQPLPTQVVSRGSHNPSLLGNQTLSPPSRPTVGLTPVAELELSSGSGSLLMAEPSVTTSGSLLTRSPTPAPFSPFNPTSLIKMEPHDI
# How it was run: as §1
# ELK4 = target: T9, ELK4 (Homo sapiens, UniProt P28324-2 1-405); settings: protein: recombinant; tags: N-terminal GST; dsDNA, one strand shown
# T9 sequence: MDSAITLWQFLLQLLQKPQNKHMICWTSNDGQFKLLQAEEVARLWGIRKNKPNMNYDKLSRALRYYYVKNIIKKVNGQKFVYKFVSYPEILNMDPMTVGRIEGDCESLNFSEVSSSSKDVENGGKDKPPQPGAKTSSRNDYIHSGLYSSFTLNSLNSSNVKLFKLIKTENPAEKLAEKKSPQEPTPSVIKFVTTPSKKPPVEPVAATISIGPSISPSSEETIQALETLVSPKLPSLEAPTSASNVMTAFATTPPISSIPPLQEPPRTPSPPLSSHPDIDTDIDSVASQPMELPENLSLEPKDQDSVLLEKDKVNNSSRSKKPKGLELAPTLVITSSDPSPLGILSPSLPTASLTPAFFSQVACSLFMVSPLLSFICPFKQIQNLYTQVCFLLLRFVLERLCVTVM
# How it was run: as §1
# ETV2 = target: T10, ETV2 (Homo sapiens, UniProt O00321 1-342); settings: protein: recombinant; tags: N-terminal GST; dsDNA, one strand shown
# T10 sequence: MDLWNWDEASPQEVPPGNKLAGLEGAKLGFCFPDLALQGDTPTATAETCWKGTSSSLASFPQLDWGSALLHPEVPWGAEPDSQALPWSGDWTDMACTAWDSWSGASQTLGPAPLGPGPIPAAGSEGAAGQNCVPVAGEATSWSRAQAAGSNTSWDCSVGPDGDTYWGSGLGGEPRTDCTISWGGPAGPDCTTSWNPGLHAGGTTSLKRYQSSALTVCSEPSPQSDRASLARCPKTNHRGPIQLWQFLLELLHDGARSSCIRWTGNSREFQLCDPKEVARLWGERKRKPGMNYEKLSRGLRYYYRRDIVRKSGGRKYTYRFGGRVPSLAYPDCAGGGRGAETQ
# How it was run: as §1
# ELF3 = target: T11, ELF3 (Homo sapiens, UniProt P78545 1-371); settings: protein: recombinant; tags: N-terminal GST; dsDNA, one strand shown
# T11 sequence: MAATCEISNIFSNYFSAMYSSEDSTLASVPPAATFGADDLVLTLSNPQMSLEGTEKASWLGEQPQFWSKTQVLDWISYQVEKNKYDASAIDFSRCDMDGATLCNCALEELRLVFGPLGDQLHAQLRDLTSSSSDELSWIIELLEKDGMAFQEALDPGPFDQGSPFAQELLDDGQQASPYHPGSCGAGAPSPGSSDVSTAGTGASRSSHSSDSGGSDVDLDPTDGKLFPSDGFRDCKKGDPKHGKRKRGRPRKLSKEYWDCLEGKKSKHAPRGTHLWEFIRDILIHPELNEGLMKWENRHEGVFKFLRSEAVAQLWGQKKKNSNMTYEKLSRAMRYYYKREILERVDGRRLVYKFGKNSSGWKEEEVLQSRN
# How it was run: as §1
# CRX = CRX (Homo sapiens, UniProt O43186 1-299); settings: protein: recombinant; tags: N-terminal GST; dsDNA, one strand shown
# Sequence of CRX (O43186 whole entry): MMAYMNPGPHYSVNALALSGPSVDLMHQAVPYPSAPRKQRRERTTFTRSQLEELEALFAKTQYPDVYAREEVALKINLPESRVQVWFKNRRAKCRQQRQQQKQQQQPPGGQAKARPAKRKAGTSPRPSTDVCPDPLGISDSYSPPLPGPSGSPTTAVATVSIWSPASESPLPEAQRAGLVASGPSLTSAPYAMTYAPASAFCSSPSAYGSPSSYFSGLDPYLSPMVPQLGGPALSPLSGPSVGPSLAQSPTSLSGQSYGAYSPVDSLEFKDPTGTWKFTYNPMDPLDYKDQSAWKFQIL
# How it was run: as §1
# ETV1 = ETV1 (Homo sapiens, UniProt P50549 1-477); settings: protein: recombinant; tags: N-terminal GST; dsDNA, one strand shown
# Sequence of ETV1 (P50549 whole entry): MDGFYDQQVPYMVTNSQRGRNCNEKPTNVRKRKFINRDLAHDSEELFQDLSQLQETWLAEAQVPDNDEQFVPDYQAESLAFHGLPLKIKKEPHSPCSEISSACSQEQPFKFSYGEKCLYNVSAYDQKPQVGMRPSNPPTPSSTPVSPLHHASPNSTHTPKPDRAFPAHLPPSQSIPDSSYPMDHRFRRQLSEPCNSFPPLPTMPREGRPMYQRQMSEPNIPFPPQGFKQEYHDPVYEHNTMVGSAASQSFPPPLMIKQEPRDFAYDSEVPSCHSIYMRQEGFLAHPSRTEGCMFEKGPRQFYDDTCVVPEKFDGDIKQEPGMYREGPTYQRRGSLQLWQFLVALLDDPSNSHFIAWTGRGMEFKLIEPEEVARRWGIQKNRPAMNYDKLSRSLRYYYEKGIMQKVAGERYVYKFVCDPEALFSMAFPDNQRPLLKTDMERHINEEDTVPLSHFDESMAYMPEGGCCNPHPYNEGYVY
# How it was run: as §1
sequence,measurement,setting,value
ACCCTA,binding signal,FLI1,"1.19 fold enrichment (6-mer frequency, TF over GST control)"
same,binding signal,ELK1,"1.36 fold enrichment (6-mer frequency, TF over GST control)"
same,binding signal,GABPA,"1.25 fold enrichment (6-mer frequency, TF over GST control)"
same,binding signal,ERG,"1.18 fold enrichment (6-mer frequency, TF over GST control)"
same,binding signal,ELF1,"1.32 fold enrichment (6-mer frequency, TF over GST control)"
same,binding signal,EHF,"1.09 fold enrichment (6-mer frequency, TF over GST control)"
same,binding signal,SPI1,"1.19 fold enrichment (6-mer frequency, TF over GST control)"
same,binding signal,SPIB,"1.16 fold enrichment (6-mer frequency, TF over GST control)"
same,binding signal,ELK3,"1.29 fold enrichment (6-mer frequency, TF over GST control)"
same,binding signal,FEV,"1.22 fold enrichment (6-mer frequency, TF over GST control)"
same,binding signal,ETV5,"1.21 fold enrichment (6-mer frequency, TF over GST control)"
same,binding signal,HSF1,"1.18 fold enrichment (6-mer frequency, TF over GST control)"
same,binding signal,SPIC,"1.19 fold enrichment (6-mer frequency, TF over GST control)"
same,binding signal,ELF4,"1.26 fold enrichment (6-mer frequency, TF over GST control)"
same,binding signal,ELK4,"1.24 fold enrichment (6-mer frequency, TF over GST control)"
same,binding signal,ETV2,"1.27 fold enrichment (6-mer frequency, TF over GST control)"
same,binding signal,ELF3,"1.23 fold enrichment (6-mer frequency, TF over GST control)"
same,binding signal,CRX,"1.29 fold enrichment (6-mer frequency, TF over GST control)"
same,binding signal,ETV1,"1.45 fold enrichment (6-mer frequency, TF over GST control)"
